# Assay outcomes from PubChem BioAssay.
# CYP2C19 activ = human CYP2C19 activators, primary screen, biochemical, luminescence | Cytochrome P450 2C19 (Homo sapiens), P33261 | recombinant CYP2C19, luciferin-H EGE luminescence; stronger effect = higher value; 0 = fully inhibited enzyme, 1 = untreated enzyme | activation factor at 5 µM | 96,000 tested, under 10 active;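 active means activation factor of at least 2 at 5 µM in the primary screen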;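 further: 0 = wells with 2.5 mM tranylcypromine and 1 = vehicle-only wells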
# CYP2C9 act = human CYP2C9 activators, primary screen, biochemical, luminescence; hit rate 1.4% among 96,000; recombinant CYP2C9, luciferin-H conversion; stronger effect = higher value; factor 1 = untreated enzyme, 0 = blocked; activation factor at 5 µM; Cytochrome P450 2C9 (Homo sapiens), P11712;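 active means activation factor of 2 or more for CYP2C9 at a 5 µM dose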;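 further: 0 = sulfaphenazole-blocked wells and 1 = vehicle-only wells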
# Target sequence (P11712 whole entry, looked up): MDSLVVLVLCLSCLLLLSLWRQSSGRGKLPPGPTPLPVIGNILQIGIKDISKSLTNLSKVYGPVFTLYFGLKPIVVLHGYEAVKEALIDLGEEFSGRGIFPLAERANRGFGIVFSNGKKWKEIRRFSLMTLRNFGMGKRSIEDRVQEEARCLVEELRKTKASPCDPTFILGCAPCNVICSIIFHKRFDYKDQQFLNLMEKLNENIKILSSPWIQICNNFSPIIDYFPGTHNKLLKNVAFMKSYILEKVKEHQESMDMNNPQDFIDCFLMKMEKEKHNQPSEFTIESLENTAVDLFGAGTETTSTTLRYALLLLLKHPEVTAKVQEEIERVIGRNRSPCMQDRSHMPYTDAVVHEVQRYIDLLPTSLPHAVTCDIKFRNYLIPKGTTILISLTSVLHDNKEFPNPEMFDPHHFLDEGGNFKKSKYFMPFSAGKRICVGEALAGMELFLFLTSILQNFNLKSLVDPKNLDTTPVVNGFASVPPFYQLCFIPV
# Measles CPE = compounds protecting cells from measles virus cytopathic effect, primary screen, measles RdRp inhibitor project, single point, MLSMR library, absorbance; protection (pct of control), % at 4 µM; Measles virus-infected cells, CPE protection; AID 841, 2007; hit rate 1.5% among 140,000; in the data active means protection mostly above about 24%, no sharp cut-off; inactive means mostly below about 26%
# CYP2C9 inhib = blockers of cytochrome P450 2C9 activity – biochemical, luminescence, ADME assay, primary screen. P11712. CYP2C9 Supersomes, luciferin-H conversion. inhibition, % at 5 µM. hit rate 20% among 96,000. AID 777, 2007;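 active means blocking of liver enzyme CYP2C9 beyond about 50% at 5 µM, limit read from the data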
# CYP2C19 inhib = blockers of cytochrome P450 2C19 activity – biochemical, luminescence, ADME assay, primary screen. P33261. CYP2C19 Supersomes, luciferin-H EGE luminescence, 30 min. inhibition, % at 5 µM. hit rate 21% among 96,000;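 active means CYP2C19 inhibition above a set limit at 5 µM in the primary screen, cut at about 50% in these data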;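 further: plate controls were negative control wells for no effect and 2.5 mM tranylcypromine positive control for full effect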
# * = called active by the depositor; · = no result shown. Most compounds without a hit are left out; they make up all but 22% or so of the library.
SMILES,CYP2C19 activ,CYP2C9 act,Measles CPE,CYP2C9 inhib,CYP2C19 inhib
Cc1ccc(-c2csc3ncn(CC(=O)N4CCOCC4)c(=O)c23)cc1C,0.9,0.9,5.0,11.2,11.1
CCOC(=O)c1cccc(NC(=O)C(NS(=O)(=O)c2ccc3c(c2)CCN3C(C)=O)C(C)C)c1 (configuration not stated),0.8,0.3,22.9,67.9*,19.2
Cc1ncsc1C(=O)NCc1ccc(N2CCCC2=O)cc1,1.1,0.9,7.1,5.5,-11.4
COc1ccc(OC)c(C2CC(=O)N3CN(c4cccc(Cl)c4C)CSC3=C2C#N)c1 (configuration not stated),0.7,0,·,96.8*,30.9
CC(NC(=O)C1CCCN(S(=O)(=O)c2cccc3nonc23)C1)c1ccccc1 (configuration not stated),0.6,0.5,3.6,53.4*,37.1
COc1cc2nc(SCc3ccc(F)cc3)n(Cc3cccs3)c(=N)c2cc1OC,1,0.4,28.6,55.0*,1.6
Cc1cccc(NS(=O)(=O)c2ccc3c(c2)Cc2cc(S(=O)(=O)Nc4cccc(C)c4C)ccc2-3)c1C,·,·,32.7,·,·
COC(=O)c1[nH]c2ccccc2c1NC(=O)CN1CCN(Cc2ccc3c(c2)OCO3)CC1,0.5,0.6,2.5,41.0,51.1*
Cc1nc(-c2coc3c(CN(C)C)c(O)ccc3c2=O)cs1,1,0.9,34.8*,5.2,3.1
N#Cc1nc(-c2ccco2)oc1N1CCN(Cc2ccccc2)CC1,0.7,0.8,14.2,24.5,35.0
Cc1ccccc1NC(=O)C1CC(Cl)=CCC1C(=O)O (configuration not stated),0.9,1.1,2.7,-6.2,8.4
Brc1ccc2c(c1)OCCOCCOc1cc(Br)ccc1OCCOCCOCCO2,0.1,0.2,1.3,84.8*,88.1*
CCOC(=O)/C(C#N)=C/c1ccc(-c2ccsc2C(=O)OC)o1,0.7,0.6,8.0,35.1,32.9
O=C(NN=C1CCN(Cc2ccccc2)CC1)c1cccc(S(=O)(=O)Nc2ccccc2Cl)c1,·,·,2.1,·,·
CC(Sc1nc(N2CCCCC2)c2c(c1C#N)CCCC2)C(=O)O (configuration not stated),0.7,0.1,19.7,89.9*,31.1
CCCn1c(CNC(=O)c2ccccc2)nc2ccccc21,0.4,1,2.2,0.2,60.6*
Clc1ccccc1-c1nc2ccccc2c2nc3ccccc3n12,·,·,11.1,·,·
N/C(=N\OC(=O)Nc1ccc(Cl)cc1)c1ncc(C(F)(F)F)cc1Cl,0.8,0.8,-2.0,16.2,21.6
O=C(Nc1nnc(-c2ccncc2)o1)C1CCCCC1,·,·,12.6,·,·
Cn1c(C(=O)OC(C(=O)NC2CCCCC2)c2cccnc2)cc2sccc21 (configuration not stated),0,0.3,5.8,74.4*,95.9*
Cc1ccc(CN2CCN(/N=C/c3cc(Br)cc(Br)c3O)CC2)cc1,·,·,1.6,·,·
Cn1c(=O)oc2cc(S(=O)(=O)N3CCC(C(=O)NCc4cccs4)CC3)ccc21,1.1,1.7,2.6,-73.2,-13.5
Cc1ccc(C)n1-c1ccc(C(=O)O)cc1,1,0.4,5.2,55.6*,0.4
Cc1ccc(C)c(C2=CSC3=NCCN23)c1,0.5,0.7,4.2,30.1,52.1*
COc1ccc(S(=O)(=O)N(Cc2cccs2)C2CCCC2)cc1,0.9,1,7.8,-3.6,6.5
SMILES,CYP2C19 activ,CYP2C9 act,Measles CPE,CYP2C9 inhib,CYP2C19 inhib
O=C(c1ccc(Cn2cc(Cl)cn2)o1)N1CCN(Cc2ccc3c(c2)OCO3)CC1,0.6,0.6,9.3,35.7,39.5
COc1cc2cc(CN(Cc3cccnc3)C(=O)NCc3ccccc3)c(=O)[nH]c2cc1OC,0.5,0.6,48.3*,37.3,51.7*
Cc1nn(Cc2ccccc2)c(C)c1NC(=O)c1cc(-c2cccs2)on1,0.7,0.4,17.8,62.7*,28.2
CC(C)CNS(=O)(=O)c1ccc(OCC(=O)Nc2ccc3c(c2)OCCO3)cc1,·,·,12.7,·,·
COc1ccc(CC(=O)c2cc(OC)c(OC)cc2CC(=O)O)cc1OC,1,1,4.3,-2.2,-1.4
Cn1c(=O)n(C)c2cc(S(=O)(=O)Nc3ccccc3O)ccc21,0.2,0.4,4.0,58.6*,82.9*
CCC1CCCCN1c1nc2c(C=O)c(C)nn2c2ccccc12 (configuration not stated),·,·,45.3,·,·
Cc1ccccc1C(=O)Nc1cccc(C#N)c1,·,·,6.8,·,·
Cc1cc(C)n(C2CC(=O)N(c3ccccc3)C2=O)n1 (configuration not stated),·,·,23.7,·,·
COc1ccccc1N1C(=O)CC1(C#N)c1ccc(OCc2ccccc2)cc1 (configuration not stated),·,·,13.8,·,·
Cc1cc2cc(CNC(=S)Nc3ccc(OC(F)(F)F)cc3)ccc2[nH]1,·,·,6.2,·,·
CSC(=NC#N)N1CCN(c2cccc(Cl)c2)CC1,0,0.7,23.4,33.3,95.4*
CCOc1ccc(NC(=O)CSc2nc3c(c(=O)n2C)SC(C)C3)cc1 (configuration not stated),0.9,0.5,11.0,47.4,10.6
N#Cc1c(NC(=O)c2ccc(-c3ccccc3[N+](=O)[O-])o2)sc2c1CCCC2,0.5,0,3.1,99.3*,49.5
CC(C(=O)N1CCOCC1)N1C(=O)c2ccccc2C1=O (configuration not stated),1.2,1.1,6.8,-9.3,-21.9
CCOC(=O)c1sc2ncnc(NCC(c3cccs3)N(C)C)c2c1C (configuration not stated),0.4,0.9,16.5,8.8,57.8*
O=c1c2ccccc2nnn1CSc1nnc(-c2ccco2)o1,0.6,0.6,4.7,38.9,35.3
CC(=O)N(CCC(Cc1ccccc1)c1ccc2c(c1)OCO2)Cc1ccc(Cl)cc1 (configuration not stated),0.2,0.2,12.8,75.2*,75.5*
COc1ccc(N=CC2=C(O)CC(C)(C)CC2=O)cc1,0.8,0.7,5.0,25.3,21.2
O=C(COc1ccc(Br)cc1Cl)NC(=O)NCc1ccccc1,·,·,16.4,·,·
COC(=O)c1ccccc1N1C(=O)C2C(C1=O)C1C=CC2C12CC2 (configuration not stated),0.9,1,9.6,-0.4,13.5
CCCC(=O)C1=C(O)C(C(=O)OC)C(C)(C)CC1=NC (configuration not stated),0.8,1,8.6,0.3,22.4
CCOC(=O)c1c(CN(C)C)oc2cc(CN(C)C)c(O)c(CSc3ccccc3)c12,0.1,0.8,7.2,15.3,92.4*
CCOc1ccc(/C=N/NC(=O)c2ccc(Cn3cc([N+](=O)[O-])cn3)o2)cc1,0.9,0.4,17.5,58.8*,5.5
COC(=O)c1cn(CC(=O)NC2CCCCCC2)c2ccccc12,·,·,7.5,·,·
CCn1c(SCC(=O)Nc2nc(C)c(C(=O)OC)s2)nnc1C(C)C,0.5,0.7,3.6,34.0,50.0*
Cc1ccc(NC(=S)NCc2ccccn2)cc1,0.7,0.3,2.9,69.2*,32.4
O=C(c1cccs1)N1CCN(Cc2ccncc2)CC1,0.1,0.3,9.2,74.4*,88.2*
CCOC(=O)C1=C(CC)Nc2ccccc2N=C1NC(=O)Nc1ccc(Cl)c(Cl)c1,0.4,0.1,6.7,94.3*,58.5*
CC1CCC(N2CCN(S(C)(=O)=O)CC2)CC1 (configuration not stated),1,1,12.7,1.4,4.3
